High-throughput results as filed in PubChem BioAssay.
Compounds with a hit are over-represented: about 2.6% of the library has one in this group of screens.
Cruzain Triton: inhibitors of Trypanosoma cruzi cruzain with detergent | purified cruzain, Z-FR-AMC fluorescence, 0.01% Triton | AID 1478 | Potency, µM, for the others: max response, negative = inhibition, usual class: inhibitors | P25779 | 200,000 tested, 0.43% active;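 note: plate controls were neutral wells for no effect and buffer without enzyme for full effect; nearly all actives have a fitted effect of over 40% in size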
Target sequence (P25779 123-467 limits assumed): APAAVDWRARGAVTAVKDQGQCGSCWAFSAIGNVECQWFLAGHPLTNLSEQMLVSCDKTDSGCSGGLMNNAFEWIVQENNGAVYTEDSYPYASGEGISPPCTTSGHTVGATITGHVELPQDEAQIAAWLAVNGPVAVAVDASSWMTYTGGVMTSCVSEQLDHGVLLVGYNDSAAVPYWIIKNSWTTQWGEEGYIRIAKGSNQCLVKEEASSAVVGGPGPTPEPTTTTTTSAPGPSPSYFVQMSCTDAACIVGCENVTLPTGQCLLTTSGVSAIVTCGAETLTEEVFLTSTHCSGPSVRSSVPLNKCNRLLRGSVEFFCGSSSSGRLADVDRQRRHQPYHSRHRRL
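Steps: dispense cruzain (1.5 nM final) in acetate buffer pH 5.5 with DTT and 0.01% Triton X-100; pin-transfer compounds; incubate 15 min RT; add Z-FR-AMC (2 uM final); read fluorescence every 30 s, using the 60 s intensity change.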
Cruzain noTriton: inhibitors of Trypanosoma cruzi cruzain without detergent; P25779; purified cruzain, Z-FR-AMC fluorescence, no detergent; Potency, µM, for the others: max response, negative = inhibition, most hits filed as inhibitors; 200,000 tested, 2.3% active;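 note: plate controls were enzyme without inhibitor for no effect and buffer without enzyme for full effect; nearly all actives have a fitted effect of over 40% in size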
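Detergent-free condition (0.00005% Triton X-100) in acetate buffer pH 5.5 with DTT. 1.5 nM enzyme and compound were pre-mixed 15 min, then 2 uM Z-FR-AMC substrate added; reaction progress from fluorescence change between first and third reads (60 s).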
Starred values were filed as active, the others as inactive; ? = inconclusive. Calls come from the whole dose curve; as a rule, active = well fitted curve in the direction sought with a large enough effect; inconclusive = small, poorly fitted or top-dose-only effect, or another doubt; inactive = no such curve, though single readings can be large; an effect the other way counts as inactive or inconclusive. Potency is the fitted concentration of half-maximal effect.

SMILES	Cruzain Triton	Cruzain noTriton
CCOC(=O)c1c(NC(=O)C2c3ccccc3Oc3ccccc32)sc(C(C)=O)c1C	-1%	?
O=C(c1c(O)c2ccccc2oc1=O)C1CCC1	0%	-5%
Cc1cc(C)cc(Nc2cc(C)nc3nc(-c4ccco4)nn23)c1	-6%	-4%
COc1ccc(/C=C/C=N/NC(=O)COc2ccc(OC)cc2)cc1	-5%	0%
N#CC1(C#N)CC(C=O)=C(N)C1(C#N)CC(=O)c1ccc(F)cc1 (stereo not given)	-1%	-3%
CCCCNc1oc(-c2ccc(OC)cc2)nc1S(=O)(=O)c1ccccc1	28µM*	?
COc1ccccc1C1C=C(c2ccc(C)cc2)Nc2nnnn21 (stereo not given)	1%	-13%
CSc1cccc(NC(=O)C2CCN(S(=O)(=O)c3ccc4[nH]c5c(c4c3)CCCCC5)CC2)c1	3%	13µM*
Cc1oc2c(cc(NS(=O)(=O)c3cccs3)c3ccccc32)c1C(=O)OC(C)C	-3%	32µM*
Cc1ccc(CN2CCC(C(=O)NCCC(C)C)CC2)o1	0%	6%
Cc1cc(OCC(=O)Nc2sc3c(c2C#N)CCC(C)C3)ccc1Cl (stereo not given)	0%	6%
O=C(Nc1ccc(F)cc1)c1ccc(COc2ccccc2)cc1	-1%	13µM*
COc1ccc(-c2ccc(C#N)c(SCC(=O)NCCc3ccccc3)n2)cc1OC	3%	1%
COc1cccc(Nc2nc(-c3sc(NC(=O)c4ccccc4)nc3C)cs2)c1	1%	?
C1CNCCN1	5%	-6%
NC(Cc1cc(I)c(Oc2ccc(O)c(I)c2)c(I)c1)C(=O)O (stereo not given)	2%	-10%
COc1ccc(/C=C\c2onc(C)c2S(=O)(=O)N2CCC(C(=O)Nc3cccc(Cl)c3)CC2)cc1	-3%	7.9µM*
O=C(Cc1ccsc1)NCC(c1ccco1)N1CCCCC1 (stereo not given)	1%	9%
COc1ccc(S(=O)(=O)Nc2nc3ccccc3nc2Nc2ccc3c(c2)OCO3)cc1	-5%	?
Cc1c(CCNC(=O)C(C)(C)C)sc2nc(-c3ccc(F)cc3)nn12	0%	2%
Cc1ccc2nc(-c3ccc(NS(=O)(=O)c4ccccc4)cc3)sc2c1	-5%	-19%
CCCCC[C@H](O)/C=C/[C@H]1OC(=O)C[C@H](O)[C@@H]1C/C=C\CCCC(=O)O	3%	0%
Cc1ccc(-c2nnn(CC(=O)N(CC(=O)NC3CCCC3)c3ccc(F)c(Cl)c3)n2)o1	2%	-27%
Cc1ccc(S(=O)(=O)c2cc3cc(C(=O)O)ccc3oc2=O)cc1	0%	29%
COc1cccc(NC(=O)COc2nc3ccccc3nc2C)c1	0%	-14%
SMILES	Cruzain Triton	Cruzain noTriton
COc1ccc(C2Nc3ccccc3C(=O)N2Cc2ccco2)cc1COc1ccc(F)cc1 (stereo not given)	-9%	25µM*
Cc1ccc(/C=C2/SC(=S)N(CC(=O)Nc3ncc(Cc4ccc(C)cc4)s3)C2=O)cc1	-4%	4µM*
Cn1c(O)c(N=NC(=O)c2cccc(S(=O)(=O)N3CCCCC3)c2)c2ccccc21	-4%	8%
CC1=C/C(=N\NC(=O)c2ccc(O)cc2)CC1	1%	-13%
COc1ccc(NC(=O)c2cnc(N3CCCC3)nc2)cc1OC	-3%	-10%
O=C(NCc1ccc(Cl)cc1)c1cc(S(=O)(=O)N2CCCCC2)c[nH]1	?	20µM*
O=C(Nc1nc(-c2ccc(S(=O)(=O)N3CCCC3)cc2)cs1)c1cccs1	-5%	-27%
COC(=O)c1ccc(Cn2nnc3c(=O)[nH]c(C4CCCN(S(=O)(=O)c5ccccc5Cl)C4)nc32)cc1 (stereo not given)	-2%	-6%
COc1ccc(C2Nc3ccccc3C(=O)N2Cc2ccco2)cc1CN1C(=O)c2ccccc2C1=O (stereo not given)	-1%	?
Cc1sc2nc(COC(=O)c3ccc(N4CCCC(C)C4)c([N+](=O)[O-])c3)[nH]c(=O)c2c1C (stereo not given)	-5%	7.9µM*
COc1ccc(N2CCN(c3ncnc4nc[nH]c34)CC2)cc1	0%	-7%
CN(C)c1ccc(NC(=O)CSCc2nc3c(nnn3Cc3ccc(F)cc3)c(=O)[nH]2)cc1	-5%	-8%
COc1cccc(-c2oc3ccc(C)cc3c(=O)c2O)c1	-10%	20%
COc1ccc(NC(=O)Cn2c(=O)n(CCC(=O)NCc3ccccc3OC)c(=O)c3ccccc32)cc1Cl	0%	-20%
COc1ccc(/C=N/n2cc(-c3ccc(OC)cc3)nc2N)cc1	-8%	32µM*
Cc1ccc(Cn2ccc(NC(=O)c3cc(-c4ccccc4)on3)n2)cc1	-4%	3%
CNC(=O)NC(=O)C(C)OC(=O)c1c2c(nc3ccccc13)/C(=C/c1cccs1)CC2 (stereo not given)	-10%	2%
c1ccc2c(c1)CCN2CCN1CCc2ccccc21	6%	10µM*
CCOC(=O)CSc1nc(NC#N)nc(N(CC)CC)n1	-14%	?
Nc1nc(Nc2ccc(Cl)cc2)nc2ccccc12	28µM*	10µM*
Cc1ccc(CNc2ccc3c(c2)OCO3)c(C)c1	0%	?
O=C(CN1C(=O)C2CC=CCC2C1=O)Nc1nnc(SCc2c(Cl)cccc2Cl)s1 (stereo not given)	1%	16µM*
COc1ccccc1[C@@H]1C(c2cccc(C)c2)=NN(c2ccc(Br)cc2)[C@H]1C(=O)N1CCOC1=O	-3%	10µM*
Cc1cc(C)cc(NS(=O)(=O)c2ccc(NC(=S)NC(=O)c3cccs3)cc2)c1	-2%	25µM*
COc1ccc(OC)c(C(c2c(O)c3ccccc3oc2=O)c2c(C)n(C)n(-c3ccccc3)c2=O)c1 (stereo not given)	-1%	2%
SMILES	Cruzain Triton	Cruzain noTriton
CCOC(=O)C1=C(C)N=C2c3ccccc3C(=O)C2C1c1ccc(Cl)cc1 (stereo not given)	-5%	-7%
O=C(COc1ccc2ccccc2c1)Nc1nc2ccccc2[nH]1	1%	25µM*
O=C(Oc1ccc(/C=N/NC(=O)c2ccccc2O)cc1)c1ccccc1	-10%	-18%
COc1ccc(C(c2nnnn2Cc2ccccc2)N2CCN(C(=O)c3ccco3)CC2)cc1OC (stereo not given)	-2%	12%
CC(=O)N(C(C)=O)c1cccc2c(N(C(C)=O)C(C)=O)cccc12	4%	-7%
FC(F)(F)c1ccccc1-c1cncnc1NCc1cccs1	5%	8%
Cc1ccc(C)c(CSC2=NCCN2C(=O)Cc2ccc([N+](=O)[O-])cc2)c1	-4%	-27%
Cc1ccc(NC(=O)C2CC(=O)N/C(=N/N=C/c3ccco3)S2)cc1C (stereo not given)	-3%	13µM*
COC(=O)c1ccc(OCCOc2ccccc2)cc1	-5%	0%
N#C/C(Cn1c[n+](NC(=O)Nc2ccccc2)cn1)=N/O	-2%	3%
CCCCCCC(=O)Nc1nc(C)c(-c2csc(Nc3ccccc3OC)n2)s1	4%	10µM*
CCc1ccc(NC(=O)c2ccc3c(c2)N(Cc2ccc(C)cc2)CCS3)cc1	-5%	16µM*
O=C(NCc1ccccc1)c1ccc2nccnc2c1	1%	10%
Cc1cccc(C(=O)Nc2cc(-c3ccccc3F)nn2-c2ccccc2)c1	-1%	-8%
Cc1ccc(C(=O)COC(=O)c2cccc(NC(=O)c3ccc([N+](=O)[O-])cc3[N+](=O)[O-])c2)cc1	6%	?
O=C(Nc1nc2ccc(Cl)cc2s1)c1ccc(N2CCCCC2)c([N+](=O)[O-])c1	-3%	5µM*
